NSD2 inh = NSD2 histone methyltransferase inhibitors, primary screen, biochemical, AlphaScreen, single concentration, set 2; Histone-lysine N-methyltransferase NSD2 (Homo sapiens), O96028; NSD2 peptide methylation, 120 min; inhibition, % at 12.5 µM; 310,000 tested, 0.54% active; AID 743445, 2014; in the data active means inhibition above about 50%
CASP6 VEID inh = human caspase-6 inhibitors, primary screen, biochemical, VEID-R110 fluorescence, single point, set 2. P55212. purified caspase-6, Z-VEID-R110 cleavage fluorescence. inhibition, % at 12.5 µM. 350,000 tested, 0.53% active. AID 686996, 2013;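 active means mean inhibition across replicates at least about 35%, with every replicate also reaching that limit, limit read from the data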
SIRT5 inh = SIRT5 desuccinylase inhibitors, primary screen, biochemical, fluorescence imaging, single point, set 5; 330,000 tested, 1.1% active; Purified SirT5, succinyl-peptide AMC, trypsin-coupled fluorescence; inhibition, % at 15 µM; NAD-dependent protein deacylase sirtuin-5, mitochondrial (Homo sapiens), Q9NXA8; AID 652115, 2013; in the data active means inhibition above about 15%
Target sequence (Q9NXA8 whole entry, looked up): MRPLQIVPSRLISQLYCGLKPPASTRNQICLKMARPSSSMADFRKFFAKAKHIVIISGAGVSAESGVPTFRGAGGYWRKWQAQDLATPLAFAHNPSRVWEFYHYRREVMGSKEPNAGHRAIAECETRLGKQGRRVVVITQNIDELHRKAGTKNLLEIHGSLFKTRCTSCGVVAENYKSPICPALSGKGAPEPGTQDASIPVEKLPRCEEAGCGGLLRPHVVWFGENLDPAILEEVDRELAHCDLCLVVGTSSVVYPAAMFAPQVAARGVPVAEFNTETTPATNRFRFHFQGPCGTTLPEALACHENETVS
UBC9 SUMO inh = inhibitors of in vitro SUMOylation cascade, primary screen, biochemical, HTRF, uHTS. inhibition, % at 35 µM. 290,000 tested, 0.36% active. HTRF SUMOylation assay, SAE1/SAE2 + UBC9; in the data active means inhibition above about 50%, passing the limit was not always enough
Hits are given with their value; ! = repeats disagree. Only some compounds are listed: those with a hit (about 1.6% of all), similar ones and a draw of the others.

Results for COc1ccccc1NC(=O)N[C@@H]1CC[C@H](CCNS(=O)(=O)c2ccccc2)O[C@@H]1CO ?
CASP6 VEID inh: inactive; SIRT5 inh: inactive

How did CO[C@H]1CN(C)C(=O)c2cc(C#N)ccc2OC[C@H]2O[C@H](CC[C@@H]2OC)CCN(C)C(=O)[C@H]1C do in these assays?
CASP6 VEID inh: inactive; SIRT5 inh: inactive

Results for C[C@@H]1CN([C@H](C)CO)C(=O)c2cc(NC(=O)Nc3ccc4c(c3)OCO4)ccc2O[C@@H](C)CCCCO[C@H]1CN(C)S(=O)(=O)c1cccs1 ?
CASP6 VEID inh: inactive; SIRT5 inh: 18

Results for O=C(CSc1nnc(-c2ccncc2)n1-c1ccccc1Cl)Nc1ccc(C(=O)O)cc1 ?
NSD2 inh: inactive; CASP6 VEID inh: inactive; UBC9 SUMO inh: inactive

How did O=c1ccc2[n+]([O-])c3ccc(O)cc3oc-2c1 do in these assays?
NSD2 inh: 102; CASP6 VEID inh: 88; SIRT5 inh: inactive; UBC9 SUMO inh: inactive

Results for CC(C)NC(=O)NCC[C@H]1CC[C@@H](NC(=O)CCN2CCCCC2)[C@@H](CO)O1 ?
CASP6 VEID inh: inactive; SIRT5 inh: inactive

Results for CCN(C(=O)C(C)N1C(=O)/C(=C/c2ccco2)SC1=S)C1CCS(=O)(=O)C1 (stereo unspecified) ?
NSD2 inh: inactive; CASP6 VEID inh: 50; SIRT5 inh: inactive; UBC9 SUMO inh: inactive

How did O=S(=O)(NCc1ccncc1)c1ccc(F)cc1F do in these assays?
NSD2 inh: inactive

What do the screens show for `CCOC(=O)N1CCN(C(=O)CSc2ccc3nnc(-c4ccccn4)n3n2)CC1`?
NSD2 inh: inactive; CASP6 VEID inh: inactive; SIRT5 inh: 16; UBC9 SUMO inh: inactive

What do the screens show for `O=C(Cc1ccc(Cl)cc1Cl)Nc1cccc(S(=O)(=O)Nc2ccccc2F)c1`?
NSD2 inh: inactive; CASP6 VEID inh: inactive; SIRT5 inh: 30; UBC9 SUMO inh: inactive

How did O=C(O)c1ccc(NC2=C(n3nnc4ccccc43)C(=O)c3ccccc3C2=O)cc1 do in these assays?
CASP6 VEID inh: 83; SIRT5 inh: inactive; UBC9 SUMO inh: inactive

Results for COc1ccc(NC(=O)N(C)C[C@@H]2Oc3c(NC(=O)Nc4c(C)noc4C)cccc3C(=O)N([C@@H](C)CO)C[C@H]2C)cc1 ?
CASP6 VEID inh: inactive; SIRT5 inh: inactive

How did COc1ccc(S(=O)(=O)Nc2ccc3c(c2)C(=O)N([C@@H](C)CO)C[C@H](C)[C@@H](CN(C)C(=O)Nc2ccc(F)cc2)OCCCC[C@H](C)O3)cc1 do in these assays?
CASP6 VEID inh: inactive; SIRT5 inh: 16

Results for O=C(CC1CC1)N[C@H]1C[C@@H]2O[C@H](CO)CC[C@@H]2O[C@@H]1CCc1ccc(C#Cc2ccccc2)cc1 ?
CASP6 VEID inh: inactive

How did O=C1C(=O)c2ccccc2C(O)=C1CCCCl do in these assays?
NSD2 inh: 106; UBC9 SUMO inh: inactive

Results for ClCC1CSC(=NC23CC4CC(CC(C4)C2)C3)O1 (stereo unspecified) ?
NSD2 inh: inactive; CASP6 VEID inh: inactive; SIRT5 inh: 17; UBC9 SUMO inh: inactive

Results for CCCCN1Cc2c(nc3cc(-c4ccco4)[nH]n3c2=O)C1=O ?
NSD2 inh: inactive; CASP6 VEID inh: 44; SIRT5 inh: inactive; UBC9 SUMO inh: 92

Results for Cc1cc(C)n(CC(=O)N/N=C/c2ccc3c(c2)OCO3)n1 ?
NSD2 inh: inactive; CASP6 VEID inh: inactive; SIRT5 inh: inactive; UBC9 SUMO inh: inactive

Results for O=C(CCS(=O)(=O)c1ccc(Br)s1)NC1CCCC1 ?
NSD2 inh: inactive; UBC9 SUMO inh: inactive

What do the screens show for `CCN(CC)Cc1c(O)c(Cl)cc2c(C)c(C)c(=O)oc12`?
NSD2 inh: inactive; UBC9 SUMO inh: inactive

What do the screens show for `O=C(C[C@H]1C=C[C@H](NC(=O)c2ccccc2)[C@@H](CO)O1)Nc1ccc(-c2ccccc2)cc1`?
CASP6 VEID inh: inactive; SIRT5 inh: inactive

What do the screens show for `C[C@@H]1CCCCO[C@H](CN(C)S(=O)(=O)c2ccc(Cl)cc2)[C@@H](C)CN([C@@H](C)CO)C(=O)c2cc(NS(=O)(=O)c3ccc(F)cc3)ccc2O1`?
CASP6 VEID inh: inactive; SIRT5 inh: inactive

What do the screens show for `O=C(N[C@@H]1CC[C@H](CCNS(=O)(=O)c2ccccc2)O[C@H]1CO)c1cnccn1`?
CASP6 VEID inh: inactive; SIRT5 inh: 28

Results for CNC(=S)Nc1ccc2[nH]c(=O)[nH]c2c1 ?
NSD2 inh: inactive; CASP6 VEID inh: inactive; SIRT5 inh: 21; UBC9 SUMO inh: inactive

Results for O=C(Nc1cccn(Cc2c(F)cccc2Cl)c1=O)NC1CCCCC1 ?
NSD2 inh: inactive; CASP6 VEID inh: inactive; SIRT5 inh: inactive; UBC9 SUMO inh: inactive

Compound activity as filed in PubChem BioAssay.
